Source: PubChem BioAssay AID488969 (Vanderbilt High Throughput Screening Facility, 2010)
In all, about 110,000 compounds were measured (“z-score”: median about -0.1, highest 2% from about 2 on). For the sample, the highest values were picked, then their nearest neighbours and some compounds at random. The source made the active and inactive calls.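 The calls were made as follows: active = z-score in the third read window above 3 or below -3; inactive = the rest.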

Molecular target: Metabotropic glutamate receptor 8 (Rattus norvegicus) (UniProt P70579)
Sequence (P70579 whole entry, looked up): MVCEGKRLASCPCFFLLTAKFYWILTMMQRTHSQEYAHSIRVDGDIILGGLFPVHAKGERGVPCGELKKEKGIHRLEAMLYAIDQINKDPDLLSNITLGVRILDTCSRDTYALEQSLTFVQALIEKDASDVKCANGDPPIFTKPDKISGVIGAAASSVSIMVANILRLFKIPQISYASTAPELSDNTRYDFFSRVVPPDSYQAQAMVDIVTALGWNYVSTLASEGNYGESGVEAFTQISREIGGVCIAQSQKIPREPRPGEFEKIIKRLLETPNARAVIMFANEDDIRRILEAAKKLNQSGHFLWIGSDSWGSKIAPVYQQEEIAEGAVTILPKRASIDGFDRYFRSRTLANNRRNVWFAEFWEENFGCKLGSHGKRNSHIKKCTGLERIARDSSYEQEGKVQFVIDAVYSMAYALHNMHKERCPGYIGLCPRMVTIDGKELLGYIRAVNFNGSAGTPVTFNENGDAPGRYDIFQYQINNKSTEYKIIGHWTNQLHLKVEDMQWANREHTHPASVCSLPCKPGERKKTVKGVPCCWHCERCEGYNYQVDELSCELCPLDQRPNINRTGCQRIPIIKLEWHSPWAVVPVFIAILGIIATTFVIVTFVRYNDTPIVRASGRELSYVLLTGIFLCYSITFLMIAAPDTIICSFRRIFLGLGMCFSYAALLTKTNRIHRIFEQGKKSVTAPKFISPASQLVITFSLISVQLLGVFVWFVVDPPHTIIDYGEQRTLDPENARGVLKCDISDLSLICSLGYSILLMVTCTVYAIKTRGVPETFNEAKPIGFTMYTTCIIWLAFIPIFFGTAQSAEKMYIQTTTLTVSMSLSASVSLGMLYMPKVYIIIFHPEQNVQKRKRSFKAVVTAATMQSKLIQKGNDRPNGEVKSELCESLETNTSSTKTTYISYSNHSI
Experiment: rat mGluR8 modulators via GIRK flux, primary screen, cell-based, thallium flux, HTS (AID 488969)
Conditions: HEK293 rat mGluR8, GIRK (G protein-gated inwardly rectifying potassium channel) thallium flux, FluoZin2; at 10 µM; stronger effect = higher value; submaximal glutamate (EC20) added with thallium

Structure (SMILES) | z-score
COc1ccc(-c2cc(C#N)nc(N3CCNCC3)n2)cc1 | 2.07
COc1ccc(-c2ccc(/C=C3/C(=N)N4C=CSC4=NC3=O)o2)c([N+](=O)[O-])c1 | 0.455
Cn1c(=O)c(NCCc2ccccc2)c2c3c(cccc31)C(=O)c1ccccc1-2 | 1.94
COc1cc(C(=O)OCC(=O)c2c[nH]c3ccccc23)ccc1OCC(=O)N1CCOCC1 | 0.0746
Cc1ccc(N(CC(=O)NCc2ccco2)S(=O)(=O)c2ccccc2)cc1 | 0.374
O=C(CC12CC3CC(CC(C3)C1)C2)NCC(=O)OCc1cc(=O)oc2ccc3ccccc3c12 | -0.205
CC(C)OCCCNC(=O)c1cccc(NC(=O)c2ccccc2)c1 | 2.99
S=c1[nH]nc(-c2ccco2)n1Cc1ccccc1 | 0.271
Cc1ccc(NC(=O)c2cc(NC(=O)CCC(=O)O)ccc2N2CCCCC2)cc1 | 4.06 (active)
Cc1ccc(/C=C(\NC(=O)c2ccc(C)cc2)c2nc(=S)[nH][nH]2)cc1 | 0.31
Cc1cccc(NC(=O)Cc2cccs2)n1 | -0.58
COc1ccc(-c2csc(NC(=O)CN3C(=O)CCC3=O)n2)cc1OC | -0.147
Cc1nn(CC(=O)OCC(=O)Nc2ccccc2[N+](=O)[O-])c(C)c1[N+](=O)[O-] | 0.113
O=C(Cc1cccs1)NCc1cccnc1 | 0.742
Cc1ccc(-n2c(=S)[nH]c3sc4c(c3c2=O)CCc2ccccc2-4)cc1 | 2.33
COc1ccc(OC)c(NC(=O)C(Sc2ccccc2)c2ccccc2)c1 (stereo not given) | 0.629
Cc1cc2oc(C(=O)N(Cc3ccccc3)C3CCS(=O)(=O)C3)cc(=O)c2cc1Cl (stereo not given) | -0.141
CCOCC(=O)Nc1nnc(C)s1 | 1.02
O=C(c1ccccc1)N1CCc2ccccc21 | 0.518
CCc1nc2ccccc2[nH]1 | 0.00543
Cc1ccc(NC(=O)COC(=O)c2sccc2C)cc1S(=O)(=O)N1CCOCC1 | 1.38
O=C(N/N=C/c1ccccn1)c1ccc(Br)cc1 | 1.82

Structure (SMILES) | z-score
Cc1ccc(S(=O)(=O)N2CC(O)CC2C(=O)Nc2ccc3c(c2)CCC3)cc1 (stereo not given) | 2.07
Cc1cc(Cl)ccc1OCCCC(=O)NCC1CCCO1 (stereo not given) | -0.79
CCN(CC)c1ncnc2c1cnn2C | -0.228
CC(=O)Nc1ccc(NC(=S)Nc2ccccc2)cc1 | -0.0688
O=C(Nc1cccc(F)c1)c1ccccc1-c1ccccc1 | -0.369
Cc1ccc(NC(=O)Cn2nnc(-c3ccccc3NC(=O)c3cccs3)n2)cc1 | -0.57
Cc1ccc(C)c(OCC(O)CN2C(C)CCCC2C)c1 (stereo not given) | 3.05 (active)
Cc1ccc(S(=O)(=O)N2CCN(c3ccc(C(F)(F)F)cc3[N+](=O)[O-])CC2)cc1 | -0.0811
CCCCCOC(=O)Cn1c(N2CCOCC2)nc2c1c(=O)[nH]c(=O)n2C | -0.228
COCCn1c(C)cc(C(=O)COC(=O)c2ccc(NC(=O)CC#N)cc2)c1C | -0.449
CCOC(=O)c1cc2c(nc1NC(=S)Nc1ccccc1)CC(C)(C)OC2 | -0.292
CC(=O)CCc1oc2ccc(NC(C)=O)cc2c1-c1ccc(C)o1 | -0.484
O=C(CSc1nc(C2CCCCC2)nc2ccccc12)NCc1ccc2c(c1)OCO2 | -1.07
O=C(CN1C(=O)c2ccccc2C1=O)Nc1ccc2c(c1)OCO2 | -0.335
O=C(NC(NC(=O)c1ccccc1)C(=O)c1ccccc1)c1ccccc1 | -0.143
CC1CCN(Cc2nnnn2-c2cccc([N+](=O)[O-])c2)CC1 | -0.243
CC(C)c1ccc(-c2noc(C3CCCN(C(=O)c4ccc(F)cc4F)C3)n2)cc1 (stereo not given) | -0.983
CCCC(=O)Nc1nc2ccc(S(=O)(=O)N3CCCCC3)cc2s1 | -0.273
C=CCNC(=O)c1ccc(-c2nc(-c3ccc(Cl)c(Cl)c3)cs2)cc1 | -0.148
CCCCn1c(-c2csc3c2CCCC3)n[nH]c1=S | 6.19 (active)
CN(CCNC(=O)c1cc2c(=O)n(C)c3ccccc3c2n1C)Cc1ccccc1 | 2.77
N#C/C(=C/c1ccc(N2CCCC2)c([N+](=O)[O-])c1)c1nc2ccccc2[nH]1 | 0.0678

Structure (SMILES) | z-score
CCn1nc(NC(=O)c2ccccn2)c2cc3cc(C)ccc3nc21 | -0.417
CCCN1CCC(NC(=S)Nc2ccc(C(=O)OCC)cc2)CC1 | -0.26
CC(Sc1nnc(-c2ccc(Cl)cc2Cl)n1Cc1ccccc1)C(=O)Nc1nccs1 (stereo not given) | -1.54
O=C(NC(=S)N1CCN(c2ccc([N+](=O)[O-])cc2Cl)CC1)c1ccco1 | 1.05
O=C(Nc1ccccc1)c1ccc(S(=O)(=O)NCc2ccco2)cc1 | -0.18
Cc1ccc(C(=O)N/C(=C/c2cccc([N+](=O)[O-])c2)C(=O)NC(C)C)cc1 | -0.0623
COc1ccc(C(=O)N2CCC(C(=O)c3ccc(F)cc3)CC2)cc1 | -1.67
CCCCOc1ccc(C(=O)N/C(=C\c2cccc([N+](=O)[O-])c2)C(=O)OC(C)C)cc1 | 0.536
O=C(O/N=C\c1ccc(N2CCCCC2)c([N+](=O)[O-])c1)c1cccc(C(F)(F)F)c1 | 0.31
O=[N+]([O-])c1ccc(COc2cccc(CNc3ccc(Br)cc3)c2)cc1 | 0.133
CCOC(=O)Cc1csc(NC(=S)NC(=O)c2ccccc2Br)n1 | 7.57 (active)
COCCNC(=S)NNC(=O)c1ccco1 | 0.195
O=[N+]([O-])c1cccc(-c2nnc(-c3ccc4c(c3)OCO4)o2)c1 | -0.286
O=C(CCCOc1ccc(Cl)cc1Cl)Nc1cccnc1 | -0.0915
CCOC(=O)c1[nH]cnc1C(=O)Nc1ccncc1 | 0.161
O=C(O)C1C2C=CC(C3CC23)C1C(=O)NCCc1ccccc1 (stereo not given) | 0.335
Cc1cccc(NC(=S)NCCN2CCOCC2)c1C | -0.235
O=C(Nc1cccnc1)c1cccs1 | -0.52
CCCCOc1ccc(-c2nnn(CC(=O)NCc3ccco3)n2)cc1 | 2.02
CC(C)(C)c1nnc(N/N=C/c2ccccc2)n(N)c1=O | 2.74
O=C(NC(=S)Nc1ccc(N2CCCC2)cc1)c1ccccc1[N+](=O)[O-] | 0.0592
CSc1nnc(CSCc2ccc(Cl)cc2Cl)n1-c1ccccc1 | -0.0778

Structure (SMILES) | z-score
O=C(NCCO)c1scc2c1OCCO2 | 0.107
CCOC(=O)c1c(C)[nH]c2c1cc(O)c1ccccc12 | 4.58 (active)
c1ccc(C(c2ccccc2)N2CCN(c3nc4ccccc4n4cnnc34)CC2)cc1 | -0.222
Cc1cccc(NC(=S)c2nc3ccccc3s2)c1 | 0.84
S=c1nc2ccccc2c2nc(-c3ccccc3)[nH]n12 | 2.81
O=C(OCc1ccccc1)C1=[N+]([O-])OC(C(=O)OCc2ccccc2)C1c1c[nH]c2ccccc12 (stereo not given) | -0.556
CCC(C)c1ccc(NC(=S)Nc2ccc(OC)cc2)cc1 (stereo not given) | 0.436
CCCc1ccccc1OCCNC(C)=O | -0.472
O=C(Nc1ccc(Br)cc1F)C1CCCO1 (stereo not given) | -0.0425
Clc1cccc2c1Sc1ccccc1CC2N1CCNCC1 (stereo not given) | 0.386
S=c1[nH]nc(Cc2sc(-c3ccccc3)nc2-c2ccccc2)o1 | 0.186
Cc1csc(NC(=O)Cc2c[nH]c3ccccc23)n1 | -0.137
O=C(Oc1c(Cl)cc(Cl)c2cccnc12)N1CCOCC1 | -0.0144
C/C(=N\NC(=S)Nc1ccc(F)cc1)c1ccc2c(c1)OCCO2 | 6.87 (active)
Fc1c(F)c(F)c(N=Cc2ccc3ncccc3c2)c(F)c1F | 0.201
Cc1csc(SCC(=O)Nc2nc3ccccc3s2)n1 | 3.3 (active)
O=C(Oc1cccc2cccnc12)c1cccs1 | -0.532
Clc1ccc2c(N3CCCC3)ccnc2c1 | 2.36
CCCC12CN3CCN(CC(C3)/C1=N\NC(=O)Nc1ccccc1)C2 | -0.242
CS(=O)(=O)N1CCN(c2ccc(NC(=O)c3cccnc3Cl)cc2)CC1 | 0.393
CCn1c(SCc2nc3sc(C(=O)O)c(C)c3c(=O)[nH]2)nc2ccccc21 | -0.449
Cc1ccc(S(=O)(=O)CC(=O)Nc2nc(-c3ccccc3)cs2)cc1 | 1.27

Structure (SMILES) | z-score
O=C(Cn1nnc(-c2ccccc2)n1)Nc1ccc2c(c1)OCO2 | 0.199
S=C(NCC1CCCCC1)Nc1ccc(Oc2ccccc2)cc1 | 0.317
CCN(CC)S(=O)(=O)c1ccc(N2CCOCC2)c(NS(=O)(=O)c2ccc(C)cc2)c1 | -0.152
CC(=O)c1c(N)[nH]c(-c2ccccc2)nc1=S | 1.28
COc1ccc(OC)c(NC(=O)C2CCCCC2)c1 | -0.385
Cc1cccc2sc(NC(=O)Cn3cccc3)nc12 | 13.9 (active)
O=C(NCC(c1cccs1)N1CCOCC1)c1ccccc1NS(=O)(=O)c1ccc(Cl)c([N+](=O)[O-])c1 (stereo not given) | -0.572
O=S(=O)(c1ccc(-c2nnc(SCc3nnc(-c4ccccc4)o3)o2)cc1)N1CCCC1 | 3.72 (active)
Cc1c(C)[n+](=O)c2c(n1[O-])CCC2 | 14.6 (active)
C/C(=N\O)C(C)/[N+]([O-])=C/c1nc(C)c(C)n1O (stereo not given) | 1.53
O=C(NCCCc1ccccc1)Nc1ccccc1 | 0.456
N#Cc1cc(C(=O)c2ccccc2OCC(=O)Nc2ccccc2Cl)cn(C2CCCCC2)c1=O | -0.433
COc1ccc(Nc2ncnc3ccccc23)c(OC)c1 | -0.192
CCOc1ccc(N/C(=C(/C(Cl)=C(Cl)Cl)[N+](=O)[O-])n2cncn2)cc1 | -0.895
CN(C)S(=O)(=O)c1cc(C(=O)O)c(NC2CCCCC2)cc1Cl | -2.9
CCC(C)C(=O)Nc1nc(C)c(-c2csc(Nc3ccccc3OC)n2)s1 (stereo not given) | -0.407
Cc1cc(C(=O)OCC(=O)NC(C)(C)C)c2ccccc2n1 | -0.284
Nc1ncnc(Nc2ccc(F)cc2)n1 | 0.0495
OCCCc1nc2n(n1)C(c1ccccc1)C=C(c1ccc(F)cc1)N2 (stereo not given) | -1.33
CCN(C(=O)CSc1nc2cc(C(F)(F)F)ccc2n1Cc1ccccc1)C1CCS(=O)(=O)C1 (stereo not given) | -0.724
CC1CCN(C(=O)C2CCN(S(=O)(=O)c3cccnc3)CC2)CC1 | 2.03
O=C1C(=O)N(CCO)C(c2ccccc2)/C1=C(\O)c1ccccc1 (stereo not given) | -0.284
